Assay results: PubChem BioAssay (Tox21)
Results filed as inconclusive are left out. Active and inactive are the calls of the source. Unless noted, calls follow the shape of the dose curve; as a rule, active = well fitted curve in the direction sought with a large enough effect in the repeat runs; inconclusive = weak or mixed curves; inactive = no such curve, though single readings can be large; an effect the other way counts as inactive or inconclusive.

Legend:
[1] = qHTS assay to identify small molecule antagonists of the peroxisome proliferator-activated receptor delta (PPARd) signaling pathway - cell viability counter screen (AID 743213); also: nearly all actives have a fitted effect of over 50% in size
How it was run: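 PPARd-bla HEK293H cells (3000/well) got compound plus 300 nM L165041 agonist for 17 h at 37 C. Viability in the same wells came from CellTiter-Glo luminescence after 30 min at room temperature.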

[2] = target: Peroxisome proliferator-activated receptor delta (Homo sapiens) (UniProt Q03181); test: qHTS assay to identify small molecule antagonists of the peroxisome proliferator-activated receptor delta (PPARd) signaling pathway (AID 743215; active = well fitted inhibition curve with a large enough effect in the signal ratio in the repeat runs, not every such curve was filed as active; the % refers to the signal ratio;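 also: cells stimulated with agonist L165041 at 300 nM final during compound exposure; series mostly up to about 62 µM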)
Sequence of Peroxisome proliferator-activated receptor delta (Homo sapiens) (Q03181 whole entry, looked up): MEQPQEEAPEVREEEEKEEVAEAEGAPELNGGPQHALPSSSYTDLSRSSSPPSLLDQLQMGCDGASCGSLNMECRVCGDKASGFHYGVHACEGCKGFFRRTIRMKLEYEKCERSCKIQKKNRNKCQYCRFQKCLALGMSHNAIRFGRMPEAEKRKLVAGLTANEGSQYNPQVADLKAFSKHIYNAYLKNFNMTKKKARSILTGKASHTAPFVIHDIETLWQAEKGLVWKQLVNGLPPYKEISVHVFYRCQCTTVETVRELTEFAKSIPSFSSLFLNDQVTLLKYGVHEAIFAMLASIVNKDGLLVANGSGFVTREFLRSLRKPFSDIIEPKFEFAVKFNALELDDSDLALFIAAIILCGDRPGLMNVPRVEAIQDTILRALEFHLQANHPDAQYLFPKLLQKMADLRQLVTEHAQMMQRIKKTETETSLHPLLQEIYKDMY
How it was run: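 Screen format: qHTS, antagonist mode. HEK293H PPARd-bla cells received compound and 300 nM L165041 (final), 17 h, 37 C. Beta-lactamase detected via FRET substrate fluorescence, 2 h, room temperature.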

[3] = target: Bile acid receptor (Homo sapiens) (UniProt Q96RI1); test: qHTS assay to identify small molecule agonists of the farnesoid-X-receptor (FXR) signaling pathway (AID 743220; active = well fitted activation curve with a large enough effect in the signal ratio in the repeat runs, not every such curve was filed as active; the % refers to the signal ratio)
Sequence of Bile acid receptor (Homo sapiens) (Q96RI1 whole entry, looked up): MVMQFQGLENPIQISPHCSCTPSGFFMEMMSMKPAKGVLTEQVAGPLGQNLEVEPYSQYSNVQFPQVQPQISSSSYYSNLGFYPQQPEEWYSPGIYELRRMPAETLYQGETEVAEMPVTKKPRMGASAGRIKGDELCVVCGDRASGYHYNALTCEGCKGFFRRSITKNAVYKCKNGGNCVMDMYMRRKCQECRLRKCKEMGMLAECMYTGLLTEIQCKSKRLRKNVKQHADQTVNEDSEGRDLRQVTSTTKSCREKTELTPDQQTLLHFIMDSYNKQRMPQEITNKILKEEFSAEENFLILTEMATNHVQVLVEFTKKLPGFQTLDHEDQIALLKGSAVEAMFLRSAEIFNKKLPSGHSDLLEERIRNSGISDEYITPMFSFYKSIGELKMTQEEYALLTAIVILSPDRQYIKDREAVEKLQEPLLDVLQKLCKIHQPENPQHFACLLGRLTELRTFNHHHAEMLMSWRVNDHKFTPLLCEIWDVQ
How it was run: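 FXR-UAS-bla HEK 293T cells carrying a UAS-driven beta-lactamase reporter were plated for 5 h at 37C/5% CO2, then exposed to DMSO-dissolved Tox21 10K compounds for 16 h at 37C. A LiveBLAzer B/G FRET substrate was loaded for 2 h at room temperature before fluorescence reading.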

[4] = qHTS assay to identify small molecule antagonists of the farnesoid-X-receptor (FXR) signaling pathway - cell viability counter screen (AID 743221; active = well fitted cell-killing curve with a large enough effect in the repeat runs, not every such curve was filed as active; also: nearly all actives have a fitted effect of over 50% in size)
How it was run: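 HEK 293T FXR-bla cells, 5 h pre-incubation; compound + CDCA 50 uM final, 16 h, 37 C; beta-lactamase FRET read first, then CellTiter-Glo luminescence, 30 min RT.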

[5] = target: Vitamin D3 receptor (Homo sapiens) (UniProt P11473); test: qHTS assay to identify small molecule agonists of the vitamin D receptor (VDR) signaling pathway (AID 743222; calls by dose curve)
Sequence of Vitamin D3 receptor (Homo sapiens) (P11473 whole entry, looked up): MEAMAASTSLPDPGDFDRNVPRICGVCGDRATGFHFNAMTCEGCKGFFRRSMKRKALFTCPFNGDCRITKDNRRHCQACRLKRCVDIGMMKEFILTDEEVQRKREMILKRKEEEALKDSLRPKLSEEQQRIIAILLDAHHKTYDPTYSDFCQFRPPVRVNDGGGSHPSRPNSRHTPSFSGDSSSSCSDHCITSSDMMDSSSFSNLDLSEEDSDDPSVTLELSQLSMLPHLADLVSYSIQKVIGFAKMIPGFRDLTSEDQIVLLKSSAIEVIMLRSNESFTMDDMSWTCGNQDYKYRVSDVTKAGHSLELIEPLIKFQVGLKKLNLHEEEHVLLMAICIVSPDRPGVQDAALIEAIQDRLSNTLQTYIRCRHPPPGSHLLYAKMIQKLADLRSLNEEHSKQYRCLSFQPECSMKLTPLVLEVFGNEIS
How it was run: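 Using LiveBLAzer B/G FRET detection, agonism was scored in VDR-bla cells exposed overnight (16 h, 37C) to DMSO-dissolved compounds; substrate incubation was 2 h at room temperature.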

[6] = target: Vitamin D3 receptor (Homo sapiens) (UniProt P11473); test: qHTS assay to identify small molecule antagonists of the vitamin D receptor (VDR) signaling pathway (AID 743223; active = well fitted inhibition curve with a large enough effect in the signal ratio in the repeat runs, not every such curve was filed as active; the % refers to the signal ratio)
How it was run: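 Beta-lactamase reporter read-out: FRET substrate fluorescence after 2 h at room temperature, following 16 h exposure of VDR-bla cells to test compound plus 3 nM (final) 1alpha,25-dihydroxyvitamin D3 agonist at 37C.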

[7] = qHTS assay to identify small molecule agonists of the vitamin D receptor (VDR) signaling pathway - cell viability counter screen (AID 743224); also: series mostly up to about 63 µM; nearly all actives have a fitted effect of over 50% in size
How it was run: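 Counter screen for cytotoxicity: VDR-bla cells at 2,000 cells/well, 16 h compound exposure, then CellTiter-Glo luminescence after the beta-lactamase measurement.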

[8] = qHTS assay to identify small molecule agonists of the farnesoid-X-receptor (FXR) signaling pathway - cell viability counter screen (AID 743218); also: nearly all actives have a fitted effect of over 45% in size
How it was run: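 Same-well cytotoxicity check on FXR-UAS-bla HEK 293T cells: 5 h attachment, 16 h compound at 37 C, CellTiter-Glo luminescence read at room temperature after 30 min.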

[9] = target: Bile acid receptor (Homo sapiens) (UniProt Q96RI1); test: qHTS assay to identify small molecule antagonists of the farnesoid-X-receptor (FXR) signaling pathway (AID 743217; active = well fitted inhibition curve with a large enough effect in the signal ratio in the repeat runs, not every such curve was filed as active; the % refers to the signal ratio)
How it was run: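 Quantitative HTS, beta-lactamase reporter format: FXR-UAS-bla HEK 293T cells co-treated 16 h at 37 °C with compounds and 50 uM final chenodeoxycholic acid, then read by B/G FRET fluorescence.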

[10] = target: Peroxisome proliferator-activated receptor delta (Homo sapiens) (UniProt Q03181); test: qHTS assay to identify small molecule agonists of the peroxisome proliferator-activated receptor delta (PPARd) signaling pathway (AID 743212; calls by dose curve;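 also: HEK293H cells with PPARd UAS beta-lactamase reporter GeneBLAzer system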)
How it was run: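 Beta-lactamase reporter read by fluorescence (LiveBLAzer B/G FRET, 2 h, room temperature). Test agents, in DMSO, incubated at 37 C with PPARd-bla HEK293H cells.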

Measured: Potency

COc1cc(N)c(Cl)cc1C(=O)NC1CCN(Cc2ccccc2)CC1
not listed: [8] | [9] | [10]
inactive: all other assays above

CCOC(=O)C(Br)c1ccccc1 (stereo not drawn)
inactive: [1] | [2] | [8] | [4] | [7]

CC(C)CC(=O)OCc1ccccc1
inactive: [1] | [2] | [4] | [6] | [7]

CCN(CC)C(=O)N(CC)CC
not listed: [8] | [10]
inactive: all other assays above

CC[C@H]1CC[C@H](NCc2cc3c(cc2OC)[C@H]2C[C@H]2C(=O)N3C)[C@H](c2ccccc2)N1
inactive: [10] | [4]

CCCCC(CC)COC(=O)COc1cc(Cl)c(Cl)cc1Cl (stereo not drawn)
inactive: [1] | [2] | [8] | [3] | [7]

CCNCCO
not listed: [2] | [6] | [10]
inactive: all other assays above

CCCNC(C)(C)COC(=O)c1ccccc1
not listed: [3] | [9] | [10]
inactive: all other assays above

O=c1[nH]cnc2c1ncn2[C@@H]1O[C@H](CO)[C@@H](O)[C@H]1O
not listed: [5] | [10]
inactive: all other assays above

CCN(CC)CCNC(=O)COc1ccc(Cl)cc1
inactive: [1] | [2] | [8] | [4] | [7]

Nc1ccc2ccccc2c1S(=O)(=O)O
inactive: [1] | [2] | [4] | [5] | [6] | [7]

CN1CCN(c2c(F)cc3c(=O)c(C(=O)O)cn(CCF)c3c2F)CC1
inactive: [1] | [2] | [8] | [4] | [6] | [7]

COC(=O)c1ccc2cc(C(=O)OC)ccc2c1
inactive: [10] | [8] | [4]

C[C@@H]1CN(c2c(F)c(F)c3c(=O)c(C(=O)O)cn(C4CC4)c3c2F)C[C@H](C)N1
not listed: [9] | [10]
inactive: all other assays above

O=C1CCCc2ccccc21
inactive: [1] | [2] | [8] | [5] | [6] | [7]

CCN[C@H]1CN(CCCOC)S(=O)(=O)c2sc(S(N)(=O)=O)cc21
inactive: [1] | [2] | [8] | [5] | [6] | [7]

Cc1cc(NS(=O)(=O)c2ccc(N)cc2)nc(C)n1
inactive: [1] | [2] | [8] | [7]

CN1CCC[C@@H]1Cc1c[nH]c2ccc(CCS(=O)(=O)c3ccccc3)cc12
inactive: [1] | [2] | [4] | [5] | [6] | [7]

CCOC(=O)c1cc(=O)c2c(OCC(COc3cccc4oc(C(=O)OCC)cc(=O)c34)OC(=O)[C@@H](N)CCCCN)cccc2o1
not listed: [2] | [10]
inactive: all other assays above

OCc1c2ccccc2cc2ccccc12
inactive: [1] | [2] | [4] | [5] | [6]

FC(F)(F)C(F)(F)C(F)(F)C(F)(F)C(F)(F)C(F)(F)C(F)(F)C(F)(F)Br
not listed: [10]
inactive: all other assays above

OC[C@H]1O[C@@H](O[C@H]2[C@H](O)[C@@H](O)[C@H](O)O[C@@H]2CO)[C@H](O)[C@@H](O)[C@H]1O
inactive: [1] | [2] | [8] | [3] | [7]

CC(C)O
inactive: [10] | [9] | [3] | [4] | [6]

Cc1c(C(=O)NCCO)[n+](=O)c2ccccc2n1[O-]
inactive: [1] | [2] | [8] | [4] | [6] | [7]

Cn1cnc2c(F)c(Nc3ccc(Br)cc3Cl)c(C(=O)NOCCO)cc21
not listed: [9] | [10]
inactive: all other assays above

CN(CCCN1c2ccccc2CCc2ccccc21)CC(=O)c1ccc(Cl)cc1
not listed: [4] | [10]
inactive: all other assays above

C[C@]12C(=O)OC(=O)[C@H]1[C@H]1C=C[C@@H]2C1
inactive: [10] | [8] | [4] | [5] | [6] | [7]

Cc1ccc([N+](=O)[O-])cc1Cl
not listed: [4] | [7] | [10]
inactive: all other assays above

Nc1ccc(Oc2ccc(N)c(N)c2)cc1
not listed: [9] | [10]
inactive: all other assays above

CCCN(CCC)C(=O)C(CCC(=O)O)NC(=O)c1ccccc1 (stereo not drawn)
inactive: [1] | [2] | [8] | [4] | [5] | [7]

COC(=O)C(C)O (stereo not drawn)
not listed: [6] | [9] | [10]
inactive: all other assays above

CC1(C)S[C@@H]2[C@H](NC(=O)C(C(=O)O)c3ccccc3)C(=O)N2[C@H]1C(=O)O (stereo partly drawn)
not listed: [3] | [9] | [10]
inactive: all other assays above

O=C1N(c2ccccc2)c2ccccc2C1(Cc1ccncc1)Cc1ccncc1
inactive: [10] | [2] | [4] | [7]

Cc1cc2c(s1)Nc1ccccc1N=C2N1CCN(C)CC1
inactive: [1] | [2] | [4] | [5] | [6] | [7]

CN(C)CC[C@@H](c1ccc(Cl)cc1)c1ccccn1
inactive: [1] | [8] | [4] | [7]
